Source: PubChem BioAssay

biological target: Tumor necrosis factor receptor superfamily member 10B (Homo sapiens) (UniProt O14763); experiment: caspase-8 TRAIL sensitization, hit retest, confirmation, cell-based, NB7+caspase-8, with/without TRAIL, luminescence panel (AID 651596); conditions: NB7 neuroblastoma + caspase-8, TRAIL sensitization, luminescence viability, with TRAIL, mean of runs, at 10 µM, stronger effect = higher value
Sequence (O14763 whole entry, looked up): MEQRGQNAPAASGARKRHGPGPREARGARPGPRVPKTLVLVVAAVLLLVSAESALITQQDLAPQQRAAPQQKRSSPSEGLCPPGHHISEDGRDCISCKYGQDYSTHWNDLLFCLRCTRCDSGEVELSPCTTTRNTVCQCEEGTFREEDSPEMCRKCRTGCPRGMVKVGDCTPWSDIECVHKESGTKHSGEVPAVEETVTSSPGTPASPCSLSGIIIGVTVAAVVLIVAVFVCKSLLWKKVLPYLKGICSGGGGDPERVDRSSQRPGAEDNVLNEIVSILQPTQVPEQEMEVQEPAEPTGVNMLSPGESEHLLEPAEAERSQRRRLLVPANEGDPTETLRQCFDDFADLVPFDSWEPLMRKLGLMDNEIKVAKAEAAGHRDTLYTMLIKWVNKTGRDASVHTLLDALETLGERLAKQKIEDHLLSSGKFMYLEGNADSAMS

Compound | activity [%]
Cc1nc2sc(-c3ccccc3)cc2c(=O)[nH]1 | 74.1
O=C(NCCOc1ccccc1)c1cccc2c1C(=O)c1ccc(Cl)cc1S2(=O)=O | 35.6
Cc1ccc(CSc2nc3ncccc3[nH]2)cc1 | 71
Oc1ccc(-c2cnc(-c3ccc(O)cc3)nc2)cc1 | 88.2
Cc1ccc(/C=N/Nc2nnc(Cl)c3ccccc23)cc1 | 82.6
Cc1ccc(C(=O)COC(=O)c2ccc3c(c2)C(=O)N(c2cccc4ncccc24)C3=O)cc1 | 54.7
COc1ccc2cc3cc(C(=O)N4CCCCCC4)oc3nc2c1 | 45.1
CN(C)c1cccc(/C=C(\C#N)c2ccccc2)c1 | 28.8
COc1cc2c(cc1NC(=O)c1cccc([N+](=O)[O-])c1)oc1ccccc12 | -1.55
CC(C)N1CCc2c(sc(NC(=O)c3ccc([N+](=O)[O-])o3)c2C(N)=O)C1 | -2.23
Cc1cccc(Nc2nc(N)nc(CCl)n2)c1 | 97.7
CC(C)c1ccc(NC(=O)Nc2nc(C(N)C3CCCCC3)cs2)cc1 (stereo not given) | 92.2
OC(c1ccccc1)(c1ccccc1)C1CCN(CCCOc2ccc3c(c2)CCCC3)CC1 | 38
Cn1cccc1/C=C1\CCc2ccccc2C1=O | 63.4
COc1ccc(-c2cc3cc4c(cc3cn2)OCO4)cc1 | 60.3
COc1ccc(C(=O)c2c[nH]c3ccccc23)cc1 | 45.4
Cc1ccc(S(=O)(=O)n2ccc3c(OCCOCCNCc4ccc(F)cc4)cccc32)cc1 | 15.8
Cc1cccc(-n2ncc3c(NC4CCCCC4)ncnc32)c1 | 66.7
CCOc1ccc(/C=C/C(=O)c2c(O)cc(C)oc2=O)cc1 | 74.8
CCOC(=O)/C(=C/c1ccc(OC(F)F)cc1)C1=Nn2c(nnc2-c2ccc(Cl)cc2)SC1 | 98.8

Compound | activity [%]
Cc1ccc(-c2nnc(Nc3ccccc3)o2)cc1 | 59.7
CCCCCCCCC(c1nc2ccccc2[nH]1)N1CCN=C1c1cc2ccccc2[nH]1 (stereo not given) | 54.9
Cc1ccccc1C(=O)Nc1nnc(SCC(=O)NC2CC2)s1 | 48.7
CC1(C)N=C(N)N=C(N)N1CCCCc1ccccc1 | 63.6
Cc1ccc2oc(/N=C(\N)NC(=O)C3CC3)nc2c1 | 56.4
Cc1cccc(N2CCN(C(=S)Nc3ccc4nc(N5CCN(C)CC5)cc(C)c4c3)CC2)c1C | 98
COc1cc(SC#N)ccc1N=Cc1c(C)[nH]n(-c2ccc(C)c(C)c2)c1=O | 93
FC(F)(F)c1cc(CCN2CCNC[C@@H]2CC2CCCCC2)cc(C(F)(F)F)c1 | 35.1
O=C(Nc1ccc(N2CCOCC2)cc1)c1cnccn1 | 84.4
Nc1nc(=S)c2ncn(C3OC(CO)C(O)C3O)c2[nH]1 (stereo not given) | 9.65
O=C(/C=C/c1ccc(F)cc1)NC(=S)Nc1ccccc1C(=O)NC1CCCCC1 | -1.65
N/C(=N\OC(=O)COc1ccc(Cl)cc1Cl)c1ccccn1 | 37
CCOc1ccc(CN(C)C(=O)[C@H](Cc2ccccc2)NC(=O)OCc2ccccc2)cc1OC | -12.3
CCc1ccc(-c2cn3nc(C)c(C)nc3n2)cc1 | 75.3
COc1ccc2nc(-c3ccccc3)[nH]c2c1 | 57.3
Cc1cccc2sc(NNC(=O)c3ccc(S(=O)(=O)N4CCCC(C)C4)cc3)nc12 (stereo not given) | 51.8
C=Cc1ccc(Cn2c(C)c(C(=O)NCc3ccc(Cl)c(Cl)c3)sc2=O)cc1 | 91.2
O=C(CCN1C(=O)c2ccccc2C1=O)Nc1ccc(-c2nc3ccccc3s2)cc1 | 44.4
CN(C)CCCNC(=O)C[C@H]1C[C@H](C(=O)N2CCCCC2)[C@@]2(CCc3ccccc3)c3[nH]c4ccc(Cl)cc4c3CCN2C1=O | 35.8
CNC[C@H](Cc1ccccc1)NC[C@@H](Cc1cccc2ccccc12)NCCc1ccc(C)cc1 | 95.4

tested on: not listed separately; experiment: as above; conditions: NB7 neuroblastoma + caspase-8, without TRAIL, luminescence viability, without TRAIL, mean of runs, at 10 µM; in the data active = activity above about 50%; inactive = the rest

Compound | activity [%]
Cc1nc2sc(-c3ccccc3)cc2c(=O)[nH]1 | 73.8
O=C(NCCOc1ccccc1)c1cccc2c1C(=O)c1ccc(Cl)cc1S2(=O)=O | 54.2
Cc1ccc(CSc2nc3ncccc3[nH]2)cc1 | 68.2
Oc1ccc(-c2cnc(-c3ccc(O)cc3)nc2)cc1 | 93.3
Cc1ccc(/C=N/Nc2nnc(Cl)c3ccccc23)cc1 | 73.8
Cc1ccc(C(=O)COC(=O)c2ccc3c(c2)C(=O)N(c2cccc4ncccc24)C3=O)cc1 | 43.5
COc1ccc2cc3cc(C(=O)N4CCCCCC4)oc3nc2c1 | 41.9
CN(C)c1cccc(/C=C(\C#N)c2ccccc2)c1 | 40.8
COc1cc2c(cc1NC(=O)c1cccc([N+](=O)[O-])c1)oc1ccccc12 | -9.4
CC(C)N1CCc2c(sc(NC(=O)c3ccc([N+](=O)[O-])o3)c2C(N)=O)C1 | 93.5
Cc1cccc(Nc2nc(N)nc(CCl)n2)c1 | 96.8
CC(C)c1ccc(NC(=O)Nc2nc(C(N)C3CCCCC3)cs2)cc1 (stereo not given) | 99.3
OC(c1ccccc1)(c1ccccc1)C1CCN(CCCOc2ccc3c(c2)CCCC3)CC1 | 48.9
Cn1cccc1/C=C1\CCc2ccccc2C1=O | 51.8
COc1ccc(-c2cc3cc4c(cc3cn2)OCO4)cc1 | 52.8
COc1ccc(C(=O)c2c[nH]c3ccccc23)cc1 | 26.6
Cc1ccc(S(=O)(=O)n2ccc3c(OCCOCCNCc4ccc(F)cc4)cccc32)cc1 | 26.4
Cc1cccc(-n2ncc3c(NC4CCCCC4)ncnc32)c1 | 54.5
CCOc1ccc(/C=C/C(=O)c2c(O)cc(C)oc2=O)cc1 | 77.8
CCOC(=O)/C(=C/c1ccc(OC(F)F)cc1)C1=Nn2c(nnc2-c2ccc(Cl)cc2)SC1 | 97.1

Compound | activity [%]
Cc1ccc(-c2nnc(Nc3ccccc3)o2)cc1 | 54.5
CCCCCCCCC(c1nc2ccccc2[nH]1)N1CCN=C1c1cc2ccccc2[nH]1 (stereo not given) | 84.8
Cc1ccccc1C(=O)Nc1nnc(SCC(=O)NC2CC2)s1 | 45.2
CC1(C)N=C(N)N=C(N)N1CCCCc1ccccc1 | 68.3
Cc1ccc2oc(/N=C(\N)NC(=O)C3CC3)nc2c1 | 71
Cc1cccc(N2CCN(C(=S)Nc3ccc4nc(N5CCN(C)CC5)cc(C)c4c3)CC2)c1C | 99.2
COc1cc(SC#N)ccc1N=Cc1c(C)[nH]n(-c2ccc(C)c(C)c2)c1=O | 97.7
FC(F)(F)c1cc(CCN2CCNC[C@@H]2CC2CCCCC2)cc(C(F)(F)F)c1 | 84.2
O=C(Nc1ccc(N2CCOCC2)cc1)c1cnccn1 | 82.8
Nc1nc(=S)c2ncn(C3OC(CO)C(O)C3O)c2[nH]1 (stereo not given) | 6.78
O=C(/C=C/c1ccc(F)cc1)NC(=S)Nc1ccccc1C(=O)NC1CCCCC1 | -0.275
N/C(=N\OC(=O)COc1ccc(Cl)cc1Cl)c1ccccn1 | 52.3
CCOc1ccc(CN(C)C(=O)[C@H](Cc2ccccc2)NC(=O)OCc2ccccc2)cc1OC | 1.82
CCc1ccc(-c2cn3nc(C)c(C)nc3n2)cc1 | 63.9
COc1ccc2nc(-c3ccccc3)[nH]c2c1 | 65.5
Cc1cccc2sc(NNC(=O)c3ccc(S(=O)(=O)N4CCCC(C)C4)cc3)nc12 (stereo not given) | 42.3
C=Cc1ccc(Cn2c(C)c(C(=O)NCc3ccc(Cl)c(Cl)c3)sc2=O)cc1 | 68
O=C(CCN1C(=O)c2ccccc2C1=O)Nc1ccc(-c2nc3ccccc3s2)cc1 | 41.9
CN(C)CCCNC(=O)C[C@H]1C[C@H](C(=O)N2CCCCC2)[C@@]2(CCc3ccccc3)c3[nH]c4ccc(Cl)cc4c3CCN2C1=O | 82.6
CNC[C@H](Cc1ccccc1)NC[C@@H](Cc1cccc2ccccc12)NCCc1ccc(C)cc1 | 99.1
